The test system of assay [1] is Wnt5a (protein binding on small-molecule microarray). In words: Wnt5a binders on small-molecule microarray, primary screen, biophysical, 635/667 nm fluorescence (AID 1142).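 Further: fluorescence read at 667 nm with signal to noise per printed feature.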 Conditions: 635 nm fluorescence, higher = more signal.
Assay [2] is described as follows: cell viability in Huh7 cells, primary screen, cytotoxicity control for HCV replication inhibitor project, CellTiter-Glo luminescence, basal, 48 h (AID 1143).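 Further: Huh7 hepatoma cells carrying a hepatitis C replication reporter with no stimulus; test concentration not given here.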 Particulars: Huh7 HCV replicon, CellTiter-Glo luminescence, 48 h, higher = more signal, called active from +8 up or from −8 down unless noted. (In general: In ATP-based viability assays light output follows the ATP content of the culture.)

Assay [3] can be described thus: P. aeruginosa biofilm formation inhibitors, primary screen, PAO1 strain, BacTiter-Glo luminescence, LB-PBS (AID 1144). Particulars: 12 h, higher = more signal.
Assay [4] in a line: CREB reporter modulators without forskolin, primary screen, cell-based, PC12, CRE-LacZ reporter, unstimulated (AID 1145). Conditions: no forskolin, luminescence, 4.5 h; higher = more signal, called active from +8 up or from −8 down unless noted.
The nature of assay [5]: CREB reporter modulators under forskolin, primary screen, cell-based, PC12, CRE-LacZ reporter, forskolin-stimulated (AID 1146).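 Further: PC12 cells with 6xCRE LacZ reporter stimulated by forskolin 10 µM; beta-galactosidase reporter signal reflecting CREB driven transcription.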 Particulars: luminescence, 4.5 h; higher = more signal, called active from +8 up or from −8 down unless noted.
Assay [6] addresses Streptavidin (Streptomyces avidinii) (UniProt P22629). The experiment in a line: streptavidin binders on small-molecule microarray, primary screen, artefact control for SMM compound annotation, biophysical, 635/667 nm fluorescence (AID 1147).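 Further: signal reflects streptavidin binding to arrayed compounds as a control protein.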 Conditions: streptavidin binding, higher = more signal.
Assay [7] is described as follows: small-molecule binders of probe aInhba, primary screen, biochemical, small-molecule microarray, 635/667 nm fluorescence (AID 1148).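 Further: score merges 667nm spot fluorescence with signal-to-noise for antibody binding to printed compounds.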 Particulars: higher = more signal; small-molecule microarray, probe aInhba, fluorescence unless noted.
Assay [8] addresses Torsin-1A (Homo sapiens) (UniProt O14656). In words: torsin A binders from cell lysate, primary screen, small-molecule microarray, wild-type, 635/667 nm (AID 1149). Conditions: COS7 hTOR1A-WT lysate, 635 nm fluorescence, higher = more signal.
Assay [9] shares this target. In words: small-molecule binders of mutant TOR1A in lysate, primary screen, cell lysate, small-molecule microarray, COS7 lysate, 635/667 nm fluorescence (AID 1150).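 Further: score pools 667 nm emission and signal to noise measuring lysate protein binding.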 Conditions: COS7 hTOR1A mutant lysate, 635 nm fluorescence, higher = more signal.
For assay [10], the system named is Sonic hedgehog protein (Shh). The experiment in a line: small-molecule binders of Shh protein, primary screen, biochemical, small-molecule microarray, 635/667 nm fluorescence (AID 1151).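 Further: Shh protein binding to compounds spotted on small-molecule microarray slides; score combines spot fluorescence intensity with signal-to-noise across triplicate slides.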 Conditions: small-molecule microarray binding, 635 nm fluorescence; higher = more signal.
The nature of assay [11]: E. coli DRC41 culture turbidity changes, primary screen, E. coli filamentation inducer project, strain DRC41, OD650, 48 h (AID 1152).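 Further: E. coli MC1000 strain DRC41 lacking acrAB efflux pump and sulA.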 Particulars: E. coli DRC41 (acrAB sulA); higher = more signal, called active from +8 up or from −8 down unless noted.
Assay [12] can be described thus: small-molecule binders of probe aLefty1, primary screen, biochemical, small-molecule microarray, 635/667 nm fluorescence (AID 1153).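 Further: score merges spot fluorescence with signal-to-noise ratio from the scanned slide images.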 Particulars: higher = more signal; small-molecule microarray, probe aLefty1, fluorescence unless noted.
The nature of assay [13]: PSAC antagonists in infected red cells, primary screen, cell-based, P. falciparum Indochina, OD700, 1 h (AID 1154). Conditions: P. falciparum Indochina infected RBC osmotic lysis; higher = more signal, called active from +8 up or from −8 down unless noted.
Assay [14] can be described thus: PSAC antagonists in infected red cells, primary screen, cell-based, P. falciparum Indochina, OD700, 2 h (AID 1155).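 Further: lysis reports solute entry through the parasite surface anion channel PSAC; channel blockers reduce lysis of infected cells.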 Conditions: P. falciparum Indochina infected erythrocytes, osmotic lysis OD700; higher = more signal, called active from +8 up or from −8 down unless noted.
A short description of assay [15]: osmotic lysis modulators in infected erythrocytes, primary screen, PSAC antagonist project, cell-based, P. falciparum Indochina, OD700, 3 h (AID 1156). Conditions: higher = more signal, called active from +8 up or from −8 down unless noted.
Assay [16] is described as follows: PSAC antagonists in infected red cells, primary screen, cell-based, P. falciparum Indochina, OD700, 18 h (AID 1157). Conditions: P. falciparum Indochina infected erythrocytes, osmotic lysis OD700, 18 h; higher = more signal, called active from +8 up or from −8 down unless noted.
Assay [17] is described as follows: modulators of S6 phosphorylation in cells, primary screen, cell-based, A549, cytoblot, luminescence, serum-stimulated (AID 1158).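 Further: serum-stimulated A549 lung adenocarcinoma cells; signal is phosphorylated S6 detected by cytoblot immunostaining with HRP secondary.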 Particulars: A549 phospho-S6 cytoblot, 5 h, higher = more signal.
Assay [18] deals with NADPH oxidase 2 (Homo sapiens) (UniProt P04839). The experiment in a line: NOX2-dependent H2O2 signal modulators, primary screen, NOX inhibitor project, cell-based, HEK293-NOX2, PMA-stimulated, Amplex Red fluorescence (AID 1159). Further: test concentration not given here. Conditions: 45 min; higher = more signal, called active from +8 up or from −8 down unless noted.
The target in assay [19] is NADPH oxidase 4 (Homo sapiens) (UniProt Q9NPH5). In words: NOX4-dependent H2O2 signal modulators, primary screen, NOX inhibitor project, cell-based, HEK293-NOX4, tetracycline-induced, Amplex Red fluorescence (AID 1160). Conditions: 45 min; higher = more signal, called active from +8 up or from −8 down unless noted.
Assay [20] addresses NADPH oxidase 5 (Homo sapiens) (UniProt Q96PH1). In words: NOX5-dependent H2O2 signal modulators, primary screen, NOX inhibitor project, cell-based, HEK293-NOX5, Amplex Red fluorescence (AID 1161). Conditions: HEK293-NOX5, ionomycin, 45 min, higher = more signal.

“And” between values parts separate entries of the source, which are not always exact repeats. Equal entries are not always repeated. The source made the active and inactive calls. Unless noted, how the calls were made is not given here.

NADPH oxidase 5 (Homo sapiens), sequence (Q96PH1 whole entry, looked up): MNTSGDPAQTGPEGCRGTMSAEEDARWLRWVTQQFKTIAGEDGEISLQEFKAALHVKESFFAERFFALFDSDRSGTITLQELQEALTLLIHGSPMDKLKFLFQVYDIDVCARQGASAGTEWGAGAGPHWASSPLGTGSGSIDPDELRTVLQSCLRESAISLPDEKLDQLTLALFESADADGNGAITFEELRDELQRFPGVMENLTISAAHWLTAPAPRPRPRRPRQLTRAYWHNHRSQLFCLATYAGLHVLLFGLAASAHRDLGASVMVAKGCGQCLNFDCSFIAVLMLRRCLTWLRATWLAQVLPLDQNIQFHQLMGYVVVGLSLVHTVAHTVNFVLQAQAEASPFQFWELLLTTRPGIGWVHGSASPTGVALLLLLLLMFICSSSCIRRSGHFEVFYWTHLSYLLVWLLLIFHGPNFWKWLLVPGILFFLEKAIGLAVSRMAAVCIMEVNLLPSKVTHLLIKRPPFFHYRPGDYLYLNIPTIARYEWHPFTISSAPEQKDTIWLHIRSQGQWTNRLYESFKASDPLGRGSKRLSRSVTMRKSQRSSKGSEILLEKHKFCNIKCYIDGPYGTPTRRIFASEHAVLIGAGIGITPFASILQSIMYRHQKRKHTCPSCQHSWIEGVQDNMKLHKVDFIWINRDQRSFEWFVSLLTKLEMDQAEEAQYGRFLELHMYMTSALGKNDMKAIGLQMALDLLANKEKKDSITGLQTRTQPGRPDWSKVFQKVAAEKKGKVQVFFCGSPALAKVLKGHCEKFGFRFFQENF
NADPH oxidase 4 (Homo sapiens), sequence (Q9NPH5 whole entry, looked up): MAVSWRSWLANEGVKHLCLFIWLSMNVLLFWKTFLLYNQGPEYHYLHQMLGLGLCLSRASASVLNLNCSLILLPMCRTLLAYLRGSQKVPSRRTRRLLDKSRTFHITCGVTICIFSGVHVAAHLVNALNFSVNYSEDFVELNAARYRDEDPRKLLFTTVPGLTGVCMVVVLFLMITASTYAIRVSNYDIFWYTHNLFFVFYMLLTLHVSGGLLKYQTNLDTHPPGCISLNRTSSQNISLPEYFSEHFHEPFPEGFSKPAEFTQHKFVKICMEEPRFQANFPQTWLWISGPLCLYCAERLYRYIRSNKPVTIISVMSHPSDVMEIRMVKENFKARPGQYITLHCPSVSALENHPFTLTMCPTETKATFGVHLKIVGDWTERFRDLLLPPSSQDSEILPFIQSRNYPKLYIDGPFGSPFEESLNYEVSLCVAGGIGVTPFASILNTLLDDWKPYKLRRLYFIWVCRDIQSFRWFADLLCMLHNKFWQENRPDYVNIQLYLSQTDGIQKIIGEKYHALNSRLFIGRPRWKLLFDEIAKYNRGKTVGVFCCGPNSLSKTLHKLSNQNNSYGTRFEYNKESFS
NADPH oxidase 2 (Homo sapiens), sequence (P04839 whole entry, looked up): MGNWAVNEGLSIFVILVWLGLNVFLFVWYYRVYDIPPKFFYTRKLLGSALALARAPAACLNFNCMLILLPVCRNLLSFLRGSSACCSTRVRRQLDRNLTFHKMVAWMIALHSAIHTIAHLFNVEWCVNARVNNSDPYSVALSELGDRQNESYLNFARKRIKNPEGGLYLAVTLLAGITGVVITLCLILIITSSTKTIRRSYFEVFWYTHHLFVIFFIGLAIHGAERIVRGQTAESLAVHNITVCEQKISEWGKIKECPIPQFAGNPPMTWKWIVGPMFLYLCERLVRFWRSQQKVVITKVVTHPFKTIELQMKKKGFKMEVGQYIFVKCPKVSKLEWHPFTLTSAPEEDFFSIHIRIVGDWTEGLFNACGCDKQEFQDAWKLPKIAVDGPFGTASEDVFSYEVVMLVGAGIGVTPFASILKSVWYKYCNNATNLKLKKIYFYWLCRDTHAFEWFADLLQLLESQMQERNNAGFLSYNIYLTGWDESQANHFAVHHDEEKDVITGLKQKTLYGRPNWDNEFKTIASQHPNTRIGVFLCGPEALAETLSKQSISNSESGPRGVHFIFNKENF
Streptavidin (Streptomyces avidinii), sequence (P22629 whole entry, looked up): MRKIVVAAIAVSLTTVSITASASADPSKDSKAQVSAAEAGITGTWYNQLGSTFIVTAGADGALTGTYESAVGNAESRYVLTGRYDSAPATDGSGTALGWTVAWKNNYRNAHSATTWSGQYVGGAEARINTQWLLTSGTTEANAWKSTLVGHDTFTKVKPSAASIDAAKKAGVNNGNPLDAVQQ
Torsin-1A (Homo sapiens), sequence (O14656 whole entry, looked up): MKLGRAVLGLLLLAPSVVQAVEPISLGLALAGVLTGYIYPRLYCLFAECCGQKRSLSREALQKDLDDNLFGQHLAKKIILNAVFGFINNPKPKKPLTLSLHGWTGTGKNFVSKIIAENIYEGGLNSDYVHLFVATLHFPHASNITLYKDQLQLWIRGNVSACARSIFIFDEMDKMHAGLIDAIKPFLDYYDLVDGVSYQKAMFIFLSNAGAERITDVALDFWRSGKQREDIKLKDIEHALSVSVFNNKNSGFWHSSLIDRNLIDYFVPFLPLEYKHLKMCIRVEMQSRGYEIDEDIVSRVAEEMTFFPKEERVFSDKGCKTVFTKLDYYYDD

For `COC(=O)C1(C)C=C2C(=C(C)C(=O)C2C)CN1` (stereo not given), the composite z-score in [1] is -0.163; in [6], -0.164; in assay [7], 0.0442; in the assay with Torsin-1A (Homo sapiens) [8], 0.219; with Torsin-1A (Homo sapiens) [9] it was -0.186; in assay [10] it was -0.473. In [12], this molecule showed a composite z-score of 0.257. Moreover, the z-score is 0.0631 (inactive) in assay [2]; -0.596 (inactive) in assay [3]; -0.182 (inactive) in assay [4]; 3.71 (inactive) in [5]; -1.84 (inactive) in assay [11]; 0.539 (inactive) in assay [13]. Further, the z-score in assay [14] was 0.405 (inactive); in [15] it was 1.16 (inactive); in assay [16], 0.643 (inactive); in assay [17] it was -0.232; in assay [18], -0.172 (inactive); in [19], -2.31 (inactive). In [20], this molecule had a z-score of -3.35.

With `COc1cc2c(cc1O)C=[N+](C)CC2`, the composite z-score is 0.182 in assay [1]; -0.306 in assay [6]; -0.152 in assay [7]; -1.31 with Torsin-1A (Homo sapiens) [8]; -1.25 with Torsin-1A (Homo sapiens) [9]; 1.65 in assay [10]. Also, the composite z-score in assay [12] is -0.147. For the same molecule, the z-score in assay [2] was -1.29 (inactive); in assay [3], -0.527 (inactive); in assay [4] it was -0.438 (inactive); in [5], -0.811 (inactive); in assay [11] it was 1.13 (inactive); in [13], 2.39 (inactive). Also, the z-score in [14] is -0.687 (inactive); in [15], 0.0284 (inactive); in assay [16], -0.752 (inactive); in [17], 2.42; in assay [18] it was -3.74 (inactive); in assay [19], -2.03 (inactive). The same molecule returned a z-score in assay [20] of -2.13.

`CCOC(=O)[C@H]1CC=C2C(=O)Oc3ccccc3[C@@H]21`: the composite z-score in assay [1] was -0.652; in assay [6], -0.521; in [7], -0.0405; in the assay with Torsin-1A (Homo sapiens) [8], -2.41; in the assay with Torsin-1A (Homo sapiens) [9], -1.59; in assay [10], -0.528. The composite z-score in [12] was -0.106. Further, the z-score in assay [2] is -1.22 (inactive); in [3] it was -0.473 (inactive); in assay [4], -0.228 (inactive); in assay [5] it was 1.7 (inactive); in assay [11], -0.59 (inactive); in [13], 1.27 (inactive). Besides, the z-score is 0.804 (inactive) in [14]; 0.458 (inactive) in [15]; 0.708 (inactive) in assay [16]; -0.395 in assay [17]; 0.00603 (inactive) in [18]; -0.285 (inactive) in [19]. Further, in assay [20], the z-score is -0.275.

Turning to `CC1N(P(=O)(c2ccccc2)c2ccccc2)CC(O)(c2ccccc2)CC12CC2` (stereo not given), the composite z-score in assay [1] is -0.025 and -0.0606; in [6] it was -0.586 and 0.107; in assay [7], -0.0589 and 0.475; with Torsin-1A (Homo sapiens) [8] it was -1.12 and -0.311; in the assay with Torsin-1A (Homo sapiens) [9], 0.699 and 0.319; in assay [10], -0.649 and -1.4. Besides, the composite z-score in assay [12] was -0.103 and 0.607. Also, the z-score in assay [2] is -0.601 (inactive) and -2.65 (inactive); in assay [3], 0.693 (inactive) and 0.00162 (inactive); in assay [4], 0.0075 (inactive) and -0.179 (inactive); in [5] it was 0.84 (inactive) and 0.498 (inactive); in assay [11], -1.36 (inactive) and -1.82 (inactive); in [13], 0.232 (inactive) and 0.667 (inactive). In addition, the z-score is -0.0745 (inactive) in assay [14]; 0.716 (inactive) and 0.248 (inactive) in [15]; 0.593 (inactive) and 0.642 (inactive) in assay [16]; -0.259 and -0.209 in assay [17]; -0.427 (inactive) and -1.04 (inactive) in assay [18]; -1.52 (inactive) and -0.626 (inactive) in assay [19]. The z-score in assay [20] was -3.13 and -2.02.

Values taken from PubChem BioAssay.
